PubChem BioAssay (NCI)
Compounds without any hit were thinned out: in the full panel of roughly 83,000, 20% have a hit.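 Single-dose data. Exposure time 48 hours. Values below 10 considered active.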 Active and inactive are the calls of the source.

Legend:
Assay in all cases: NCI-60 one-dose screen, 48 h (100 = growth as untreated, 0 = no growth, -100 = all killed)
Conditions in all cases: 10 µM unless noted
HCT-15 colon = tested on: HCT-15 colon
HT29 colon = tested on: HT29 colon
SNB-75 CNS = tested on: SNB-75 CNS
SNB-19 CNS = tested on: SNB-19 CNS
U251 CNS = tested on: U251 CNS
PC-3 prostate = tested on: PC-3 prostate
SK-MEL-5 melanoma = tested on: SK-MEL-5 melanoma
UACC-62 melanoma = tested on: UACC-62 melanoma
LOX IMVI melanoma = tested on: LOX IMVI melanoma
SK-MEL-28 melanoma = tested on: SK-MEL-28 melanoma

Measured: growth

COc1ccccc1C(=O)NC(=S)Nc1ccc(-c2nc3ccccc3[nH]2)cc1
inactive: HCT-15 colon 59.5% | HT29 colon 14.8% | SNB-19 CNS 84% | U251 CNS 29.3% | PC-3 prostate 86% | SK-MEL-5 melanoma 25.8% | UACC-62 melanoma 109% | LOX IMVI melanoma 20% | SK-MEL-28 melanoma 69.5%
active: SNB-75 CNS -62.7%

C[C@@H]1C(=O)N(C[C@H](Cc2ccccc2)N(Cc2ccccc2)Cc2ccccc2)[C@]1(Cc1ccccc1)C(=O)OC(C)(C)C
inactive: HCT-15 colon 70.9% | HT29 colon 46.4% | SNB-75 CNS 71.3% | SNB-19 CNS 66.9% | U251 CNS 49.2% | PC-3 prostate 27.9% | SK-MEL-5 melanoma 45.5% | UACC-62 melanoma 60.6% | LOX IMVI melanoma 62.8% | SK-MEL-28 melanoma 92%

CN1CCN(c2ccc3nc(/N=C/c4ccc5sc(-c6ccc([N+](=O)[O-])cc6)nc5c4)sc3c2)CC1
inactive: HCT-15 colon 102% | HT29 colon 103% | SNB-75 CNS 106% | SNB-19 CNS 104% | U251 CNS 93.9% | PC-3 prostate 104% | SK-MEL-5 melanoma 90.6% | UACC-62 melanoma 104% | LOX IMVI melanoma 117% | SK-MEL-28 melanoma 107%

O=C(NC1CCOCC1)c1ccc2c(c1)CN(c1ncc(Cc3cccc(-n4cccn4)c3)s1)CC2
inactive: HCT-15 colon 79.3% | HT29 colon 72.8% | SNB-75 CNS 91.5% | SNB-19 CNS 95.7% | U251 CNS 72.6% | PC-3 prostate 58.7% | SK-MEL-5 melanoma 31.5% | UACC-62 melanoma 64.5% | LOX IMVI melanoma 63.8% | SK-MEL-28 melanoma 88.3%

O=c1oc2ccc(Cl)cc2cc1-c1cs/c(=N/N=C\c2ccc(Cl)cc2)n1/N=C/c1ccc(Cl)cc1
inactive: HCT-15 colon 105% | HT29 colon 91.8% | SNB-75 CNS 123% | SNB-19 CNS 98.4% | U251 CNS 102% | PC-3 prostate 99.4% | SK-MEL-5 melanoma 104% | UACC-62 melanoma 93.8% | LOX IMVI melanoma 110% | SK-MEL-28 melanoma 110%

Cc1ccc(C)c2c1C(=O)OC2=O
inactive: HCT-15 colon 101% | HT29 colon 93.1% | SNB-75 CNS 91.2% | SNB-19 CNS 107% | U251 CNS 104% | PC-3 prostate 97.7% | SK-MEL-5 melanoma 102% | UACC-62 melanoma 101% | LOX IMVI melanoma 98.4% | SK-MEL-28 melanoma 92.9%

CCN(CC)S(=O)(=O)c1ccc(O)c(NC(=O)c2[nH]c(C)c(C(C)=O)c2CCc2ccc(Cl)cc2)c1
active: SK-MEL-5 melanoma -25%
inactive: HCT-15 colon 42.9% | HT29 colon 101% | SNB-75 CNS 52.1% | SNB-19 CNS 47.1% | U251 CNS 31.1% | PC-3 prostate 32.8% | UACC-62 melanoma 20.2% | LOX IMVI melanoma 39.5% | SK-MEL-28 melanoma 70.9%

CCCN1CCN(c2ccc3nc(-c4ccc5nc(-c6ccc(OCC)c(OCC)c6)[nH]c5c4)[nH]c3c2)CC1
active: HCT-15 colon 5.97% | HT29 colon -31.3% | SNB-75 CNS -77.9% | SNB-19 CNS -39.7% | U251 CNS -71.9% | PC-3 prostate -40.6% | SK-MEL-5 melanoma -93.9% | UACC-62 melanoma -85% | LOX IMVI melanoma -84.3% | SK-MEL-28 melanoma -86.6%

CCCCCOC(=O)c1cccc(NC(=O)CN(CC)CC)c1
inactive: HCT-15 colon 107% | HT29 colon 79.6% | SNB-75 CNS 103% | SNB-19 CNS 106% | U251 CNS 103% | PC-3 prostate 77.1% | SK-MEL-5 melanoma 105% | UACC-62 melanoma 103% | LOX IMVI melanoma 101% | SK-MEL-28 melanoma 108%

Cc1nc(Nc2ccc(NC(=S)Nc3ccccc3)cc2)nc2nc(Nc3cccc(Cl)c3)[nH]c(=O)c12
inactive: HCT-15 colon 98.2% | HT29 colon 114% | SNB-75 CNS 84.7% | SNB-19 CNS 102% | U251 CNS 92% | PC-3 prostate 93.1% | SK-MEL-5 melanoma 102% | UACC-62 melanoma 102% | LOX IMVI melanoma 92% | SK-MEL-28 melanoma 93.2%

C=C1C(=O)O[C@H]2[C@H]1CC/C(COC(=O)NCc1ccc(Cn3c(=O)sn(CCCCl)c3=O)cc1)=C\CC[C@@]1(C)O[C@@H]21
inactive: SNB-75 CNS 70.2% | SNB-19 CNS 76.1% | U251 CNS 57.7% | PC-3 prostate 67.1% | SK-MEL-5 melanoma 42.5% | UACC-62 melanoma 26.8% | SK-MEL-28 melanoma 28.1%
active: HCT-15 colon 8.02% | HT29 colon -30.2% | LOX IMVI melanoma -48.2%

CCCCNC(=O)NS(=O)(=O)c1ccc(N2N=C(c3ccc(C)cc3C)CC2c2ccc(N(C)C)cc2)cc1 (stereo not given)
inactive: HCT-15 colon 35.3% | HT29 colon 62% | SNB-75 CNS 75.4% | SNB-19 CNS 75.6% | U251 CNS 37% | PC-3 prostate 38% | SK-MEL-5 melanoma 47% | UACC-62 melanoma 54.8% | LOX IMVI melanoma 52.2% | SK-MEL-28 melanoma 45.5%

Cc1c2c(cn1Cc1ccccc1)CCc1cn[nH]c1-2
inactive: HCT-15 colon 99.3% | HT29 colon 94.5% | SNB-75 CNS 92.2% | SNB-19 CNS 86.9% | U251 CNS 89.3% | PC-3 prostate 74.9% | SK-MEL-5 melanoma 89% | UACC-62 melanoma 76.8% | LOX IMVI melanoma 90.8% | SK-MEL-28 melanoma 105%

O[C@H]1CO[C@H]2[C@@H]1OC[C@@H]2Oc1ccc(Nc2nc(Nc3ccc(F)c(Cl)c3)ncc2F)cc1Cl
active: SK-MEL-5 melanoma -90.5%
inactive: HCT-15 colon 90.8% | HT29 colon 111% | SNB-75 CNS 74.7% | SNB-19 CNS 103% | U251 CNS 108% | PC-3 prostate 102% | UACC-62 melanoma 89.4% | LOX IMVI melanoma 103% | SK-MEL-28 melanoma 99.7%

COc1ccc(O)c(-c2cc(-c3ccccc3)c(C#N)c(=O)[nH]2)c1
inactive: HCT-15 colon 100% | HT29 colon 118% | SNB-75 CNS 93.8% | SNB-19 CNS 103% | U251 CNS 73.4% | PC-3 prostate 78.3% | SK-MEL-5 melanoma 73.7% | UACC-62 melanoma 86.1% | LOX IMVI melanoma 64.3% | SK-MEL-28 melanoma 113%

CN(CCCCCCCCNc1ccnc2ccccc12)Cc1ccc(-c2ccc(-c3ccc(C#N)cc3)s2)cc1
inactive: SNB-75 CNS 42.5%
active: HCT-15 colon -82.1% | HT29 colon -55.1% | SNB-19 CNS -14.6% | U251 CNS -73.7% | PC-3 prostate -63.7% | SK-MEL-5 melanoma -100% | UACC-62 melanoma -37.4% | LOX IMVI melanoma -96.2% | SK-MEL-28 melanoma -84.1%

O=C(Nc1ccccc1)c1sc(-c2cccc(C(F)(F)F)c2)cc1O
inactive: HCT-15 colon 69.5% | HT29 colon 93.7% | SNB-75 CNS 78.5% | SNB-19 CNS 69.6% | U251 CNS 51.6% | PC-3 prostate 81% | SK-MEL-5 melanoma 18.4% | UACC-62 melanoma 23.3% | LOX IMVI melanoma 86.4% | SK-MEL-28 melanoma 53%

CC(C)(C)c1ccc(C(=O)Nc2sc3c(c2C(N)=O)CCC(=O)C3)cc1
inactive: SNB-19 CNS 15.2%
active: HCT-15 colon -29.3% | HT29 colon 3.24% | SNB-75 CNS -49.3% | U251 CNS -43.8% | PC-3 prostate -5.7% | SK-MEL-5 melanoma -81.2% | UACC-62 melanoma -36.7% | LOX IMVI melanoma -55.1% | SK-MEL-28 melanoma -14.9%

Nc1nc(Nc2ccc(Cl)cc2)nn1S(=O)(=O)c1ccc(-c2ccc(F)cc2)cc1
inactive: HCT-15 colon 77.4% | HT29 colon 80% | SNB-75 CNS 79% | SNB-19 CNS 88.8% | U251 CNS 88.8% | PC-3 prostate 67.4% | SK-MEL-5 melanoma 98.7% | UACC-62 melanoma 72.5% | LOX IMVI melanoma 83.6% | SK-MEL-28 melanoma 94.5%

Cc1cc(Cc2cc(C)cc(C(C)(C)C)c2O)c(O)c(C(C)(C)C)c1
inactive: HCT-15 colon 21.4% | HT29 colon 25% | SNB-75 CNS 69.3% | SNB-19 CNS 48% | U251 CNS 32.5% | PC-3 prostate 33.9% | SK-MEL-5 melanoma 48.3% | UACC-62 melanoma 47% | LOX IMVI melanoma 47.5% | SK-MEL-28 melanoma 80.3%

Nc1ccn(C2OC(F)(CO)C(O)C2F)c(=O)n1 (stereo not given)
inactive: HCT-15 colon 63.1% | HT29 colon 48.3% | SNB-75 CNS 68.3% | SNB-19 CNS 36.8% | U251 CNS 29.8% | PC-3 prostate 50.1% | SK-MEL-5 melanoma 47.4% | UACC-62 melanoma 49.3% | LOX IMVI melanoma 73.1% | SK-MEL-28 melanoma 74.3%

C(=C\c1nc2ccccc2[nH]1)/c1nc2ccccc2[nH]1
inactive: HCT-15 colon 100% | HT29 colon 103% | SNB-75 CNS 86.2% | SNB-19 CNS 109% | U251 CNS 106% | PC-3 prostate 90% | SK-MEL-5 melanoma 92.8% | UACC-62 melanoma 91.1% | LOX IMVI melanoma 98.1% | SK-MEL-28 melanoma 104%

CC(=O)OCCc1ccccc1
inactive: HCT-15 colon 107% | HT29 colon 107% | SNB-75 CNS 74.4% | SNB-19 CNS 102% | U251 CNS 100% | PC-3 prostate 99.2% | SK-MEL-5 melanoma 105% | UACC-62 melanoma 100% | LOX IMVI melanoma 101% | SK-MEL-28 melanoma 111%

CC(=O)NCC(=O)Nc1ccc(-c2nnc3ccccn23)nc1.CC(=O)NCC(=O)Nc1ccc(-c2nnc3ccccn23)nc1.[Pt+2]
inactive: HCT-15 colon 109% | HT29 colon 98.3% | SNB-75 CNS 132% | SNB-19 CNS 107% | U251 CNS 99.4% | PC-3 prostate 101% | SK-MEL-5 melanoma 108% | UACC-62 melanoma 110% | LOX IMVI melanoma 106% | SK-MEL-28 melanoma 118%

Cc1nc(Nc2ccc(N)cc2)c2ccccc2n1
inactive: HCT-15 colon 89.4% | HT29 colon 88.9% | SNB-75 CNS 103% | SNB-19 CNS 97.7% | U251 CNS 99.1% | PC-3 prostate 91% | SK-MEL-5 melanoma 91.9% | UACC-62 melanoma 98.5% | LOX IMVI melanoma 90.7% | SK-MEL-28 melanoma 114%

CC(C)n1nc(C#Cc2cccc(NC(=O)c3cccc(C(F)(F)F)c3)c2)c2c(N)ncnc21
active: HCT-15 colon -3.07% | HT29 colon -11.7% | SNB-75 CNS -66.2% | SNB-19 CNS 5.79% | U251 CNS 2.84% | SK-MEL-5 melanoma -61.4% | UACC-62 melanoma -56.1% | LOX IMVI melanoma -91.8% | SK-MEL-28 melanoma -27.9%
inactive: PC-3 prostate 16.4%

COc1ccc(-n2nnc(C(=O)NCCc3c[nH]c4ccc(F)cc34)c2C)cc1
inactive: HCT-15 colon 104% | HT29 colon 86.4% | SNB-75 CNS 93.7% | SNB-19 CNS 105% | U251 CNS 92.4% | PC-3 prostate 87.4% | SK-MEL-5 melanoma 102% | UACC-62 melanoma 98.4% | LOX IMVI melanoma 98.6% | SK-MEL-28 melanoma 109%
